# Measurements reported in PubChem BioAssay AID1851 (National Center for Advancing Translational Sciences (NCATS), 2009).
# “And” between values parts separate entries of the source, which are not always exact repeats. Identical values can stand only once. Out of some 16,000 compounds screened, about 5,700 (36%) were called active. Another 24% or so got no clear call; they are omitted. The list shows a part of the results. A number with no mark means an inactive call. The call rests on the fitted dose curve; in most records, active means well fitted curve in the direction sought with a large enough effect; inconclusive means small, poorly fitted or top-dose-only effect, or effect the other way; inactive means no such curve, though single readings can be large or run the other way.
# Target: Cytochrome P450 1A2 (Homo sapiens) (UniProt P05177)
# Test: Cytochrome panel assay with activity outcomes
# Settings: recombinant CYP, pro-luciferin dealkylation, luminescence, p450-cyp1a2; series mostly up to 57.1 µM
# On the % scale 0 is the no-effect control and ±100 the full control effect.
# Cytochrome P450 1A2 (Homo sapiens), sequence (P05177 whole entry, looked up): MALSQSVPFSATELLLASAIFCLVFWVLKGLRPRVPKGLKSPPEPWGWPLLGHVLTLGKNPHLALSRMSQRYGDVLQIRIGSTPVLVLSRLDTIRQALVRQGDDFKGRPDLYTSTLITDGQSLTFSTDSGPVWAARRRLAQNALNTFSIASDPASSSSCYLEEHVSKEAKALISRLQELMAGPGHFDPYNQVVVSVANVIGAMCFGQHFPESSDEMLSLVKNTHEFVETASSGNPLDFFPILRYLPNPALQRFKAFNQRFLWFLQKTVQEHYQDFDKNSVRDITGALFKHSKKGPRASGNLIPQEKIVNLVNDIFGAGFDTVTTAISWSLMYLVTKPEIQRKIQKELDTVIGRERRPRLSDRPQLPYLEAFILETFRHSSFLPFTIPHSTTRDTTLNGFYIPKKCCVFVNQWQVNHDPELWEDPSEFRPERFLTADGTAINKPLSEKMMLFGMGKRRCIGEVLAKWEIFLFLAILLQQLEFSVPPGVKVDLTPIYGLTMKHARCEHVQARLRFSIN
SMILES,AC50,"activity, negative = inhibition"
CCNc1ncc2nc(-c3cccs3)c(=O)n(C)c2n1,1.58 µM (active),–
Cc1nn(C(=O)c2ccco2)c(C)c1Sc1ccc(Br)cc1,14.1 µM (active),–
Cc1ccccc1-c1ccc2ncnc(-n3ccnc3)c2c1,0.794 µM (active),–
CCCNC(=O)c1c(C)cc(=O)oc1C,11.2 µM (active),–
Cc1[nH]nc(Nc2ccccc2)c1[N+](=O)[O-],1 µM (active),–
CN(C)Cc1ccc(-c2cc3onc(-c4ccccc4)c3c(=O)n2C)cc1,–,-13.3% [at 11.4 µM]
COc1ccc(C(=O)Nc2scc(-c3ccc(Cl)cc3Cl)c2C(N)=O)cc1,0.447 µM (active),–
C#CCSc1n[nH]c(-c2ccco2)n1,2 µM (active),–
C[C@H](Nc1ncnc2sc3c(c12)CCC3)C(=O)O,inactive,–
O=[N+]([O-])c1cc(F)c(N2CCOCC2)cc1N1CCCCC1,1.26 µM (active),–
Nc1cc2c(nc3c4ccccc4c(N)cc3[n+]2-c2cccc3ccccc23)c2ccccc12 (tested in a mixture with another compound),1.26 µM (active),–
C#CCCCO/N=C1/C[C@@H](O)[C@@H](O)[C@@H]2[C@@H]3C(=O)N(C4CCCCC4)C(=O)[C@H]3CC[C@H]12,–,7.63% [at 11.4 µM]
O=C(c1cnccn1)N1CCC[C@@]2(CCN(Cc3nccs3)C2)C1,inactive,–
COc1ccc2[nH]cc(CCNc3ncncc3-c3cccnc3)c2c1,0.316 µM (active),–
O=C(O)[C@H](Cc1c[nH]c2ccccc12)N1C(=O)c2ccccc2C1=O,–,-8.32% [at 2.29 µM]
c1ccc2c(Nc3ccncc3)nc(-c3ccc4c(c3)OCO4)nc2c1,1.26 µM (active),–
CCc1nc(N2CCC3(CC2)OCCO3)c2nnn(Cc3ccccc3Cl)c2n1,7.08 µM (active),–
CCC/C=C(\CCC)C(NS(=O)(=O)c1ccc(C(F)(F)F)cc1)c1ccc(C(=O)OC)cc1 (centres undefined),inactive,–
Cc1c(/C=N/NC(=O)c2ccc3c(c2)OCO3)cnn1C,14.1 µM (active),–
COC(=O)[C@@]1(Cc2ccc(F)cc2)[C@@H]2[C@@H](CC(=O)[C@H]2CC(=O)C(=O)N(C)C)CN1C(=O)c1ccccc1,inactive,–

SMILES,AC50,"activity, negative = inhibition"
O=C(Nc1cccc(NC(=O)c2ccccc2[N+](=O)[O-])n1)c1ccccc1[N+](=O)[O-],8.91 µM (active),–
CCOC(=O)c1c(C)n(C)c2ccc(OC(=O)c3ccco3)cc12,0.355 µM (active),–
COc1cc(C2SCCCCCCCCCCSC(c3ccc(O)c(OC)c3)SCCCCCCCCCCS2)ccc1O (centres undefined),–,-6.91% [at 2.29 µM]
N[C@@H](CSCc1ccc(I)cc1)C(=O)O,–,-12% [at 2.29 µM]
c1ccc2cc(C3=NCCN3)ncc2c1,0.501 µM (active),–
CON(C)C(=O)c1nnc2c3ccccc3n(S(=O)(=O)c3ccc(C)cc3)c2n1,–,-0.532% [at 11.4 µM] and -0.966% [at 11.4 µM]
CCNc1ncc2nc(CCc3ccccc3)c(=O)n(-c3ccccc3)c2n1,1.26 µM (active),–
O=[N+]([O-])c1ccccc1/C=N/n1c(COc2ccccc2)n[nH]c1=S,2.51 µM (active),–
CC1Cc2ccccc2N1C(=O)Cn1c(=O)cc(O)c2ccccc21 (centres undefined),14.1 µM (active),–
Cn1c(=O)c2[nH]c(CCCc3ccc([N+](=O)[O-])cc3)nc2n(C)c1=O,–,-18.9% [at 11.4 µM]
CCn1c(CSCc2ccc(C)cc2)nnc1SCC(=O)NCc1ccccc1,inactive,–
CCCCC1(C)Nc2ccccc2-c2nc3ccccc3n21 (centres undefined),14.1 µM (active),–
Cc1noc(C)c1-c1cncnc1N(C)Cc1ccco1,inactive,–
COCCNC(=O)CCCCCn1c(=S)[nH]c2ccccc2c1=O,14.1 µM (active),–
C/C(=N\NC(=O)CC1N=C(Cc2ccccc2)NNC1=O)c1ccc(Cl)cc1Cl (centres undefined),inactive,–
CO/N=C1/c2cc(OC)ccc2O[C@@H](c2cccc(OC)c2)[C@H]1O,–,-7.77% [at 11.4 µM]
O=C(Nc1ccc2c(c1)OCCO2)c1cc2sccc2n1Cc1ccc(F)cc1,4.47 µM (active),–
O=C(O)CNCCc1ccccc1,–,-1.5% [at 11.4 µM]
c1ccc(-c2nccc(-c3ccc(-n4cnc5ccccc54)cc3)n2)nc1,10 µM (active),–
CCCC(O)(CCC)C(=O)NN1CCCCC1,inactive,–

SMILES,AC50,"activity, negative = inhibition"
N#Cc1ccc(CN2CC3(CCN(C(=O)c4cc(C(F)(F)F)cc(C(F)(F)F)c4)CC3)C2)cc1,inactive,–
O=C(O)c1sc2cc(C(F)(F)F)cnc2c1-c1ccccc1,inactive,–
CCc1nnc(NC(=O)CCC(=O)NCc2ccccc2OC)s1,inactive,–
NC1=NC2(CCCCC2)N=C(Nc2ccc(F)cc2F)N1,inactive,–
Cc1ccc(C(=O)N2CCN(C3c4cccc5cccc(c45)C3NS(=O)(=O)c3ccccc3)CC2)cc1 (centres undefined),inactive,–
COc1ccccc1CN1CCCC2(CCN(C(=O)c3cnccn3)CC2)C1,inactive,–
CCOC(=O)C1C(=O)C=C(c2ccc(C)cc2)CC1c1ccco1 (centres undefined),4.47 µM (active),–
COCCn1c(=O)c(-c2cccs2)nc2cnc(OC)nc21,2.51 µM (active),–
Cn1ncc2c(Nc3cccc(C(=O)O)c3)ncnc21,inactive,–
CCN(CC(=O)NCc1cccs1)S(=O)(=O)c1ccc(C(C)C)cc1,inactive,–
CC1=C(C(=O)OCc2ccccc2)C(c2ccc(Cl)cc2)NC(=O)N1CCCCCC(=O)O (centres undefined),25.1 µM (active),–
Cc1ccccc1-c1ccc2ncnc(N3CCNCC3)c2c1,3.16 µM (active),–
Oc1cccc(-c2nc3c4c(ncn3n2)-c2ccccc2CC42CCCC2)c1,10 µM (active),–
COC(=O)C1CCN(c2cc(=O)n(C3CCCCC3)c(=O)[nH]2)CC1,inactive,–
Cc1ccc(C)c2sc(NC(=O)c3ccc(N4CCCCC4)c([N+](=O)[O-])c3)nc12,inactive,–
CCc1cccc2nc3c(c([Si](C)(C)C)c12)Cn1c-3cccc1=O,2.51 µM (active),–
Cc1ccc(S(=O)(=O)NC(CC(C)C)C(=O)Oc2ccc3c4c(c(=O)oc3c2)CCC4)cc1 (centres undefined),3.98 µM (active),–
CN(C)CCNC(=O)C1CCCNC1=O (centres undefined),inactive,–
Cc1ccccc1-c1cncnc1Nc1ccccc1,15.8 µM (active),–
